From the supplement of paper PMC7411054

Experiments:
Settings in all cases: treatment time: 24 h
[1] = system: HepG2-ACTB-RAB5A; experiment: lowest phenotypically active concentration; higher = less potent
Summary of the method: (§1)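 Cells from fifteen gene-edited reporter lines (A549, HepG2 and WPMY1) were treated for 24 h at 0.3, 1, 3 or 9 µM and imaged live, four wells per condition. Features were normalised per well to solvent control wells. A condition deviated if ≥3 of 4 wells passed the 95th percentile of control Euclidean distances and was reproducible if its median replicate Pearson correlation beat the 95th percentile of non-replicates; phenotypic activity needed both.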

[2] = system: HepG2-CANX-COX4; experiment: as above
Summary of the method: as §1

[3] = system: HepG2-TP53BP1-CLTA; experiment: as above
Summary of the method: as §1

[4] = system: HepG2-TUBA1B-RELA; experiment: as above
Summary of the method: as §1

[5] = system: WPMY1-ACTB-RAB5A; experiment: as above
Summary of the method: as §1

[6] = system: WPMY1-CANX-COX4; experiment: as above
Summary of the method: as §1

[7] = system: WPMY1-GM130-SQSTM1; experiment: as above
Summary of the method: as §1

[8] = system: WPMY1-TP53BP1-CLTA; experiment: as above
Summary of the method: as §1

[9] = system: WPMY1-TUBA1B-RELA; experiment: as above
Summary of the method: as §1

[10] = system: WPMY1-ACTB-RAB5A; experiment: phenotypically active (imaging signature differs from DMSO and reproducible) at any of 0.3-9 uM (binary (1 = active, 0 = inactive)); higher = active
Summary of the method: as §1

CCCCCCCCCCCCCCCC[n+]1ccn(Cc2ccccc2)c1C
active: phenotypically active [10] 1
3 µM: lowest phenotypically active concentration [5] | lowest phenotypically active concentration [7] | lowest phenotypically active concentration [8] | lowest phenotypically active concentration [9]
1 µM: lowest phenotypically active concentration [1] | lowest phenotypically active concentration [2] | lowest phenotypically active concentration [3] | lowest phenotypically active concentration [4] | lowest phenotypically active concentration [6]

C=C1CN(Cc2ccc(C(=O)Nc3ccccc3N)cc2)C(=O)c2ccccc21
3 µM: lowest phenotypically active concentration [9]
active: phenotypically active [10] 1
1 µM: lowest phenotypically active concentration [3] | lowest phenotypically active concentration [4]
≤ 0.3 µM: lowest phenotypically active concentration [1] | lowest phenotypically active concentration [2] | lowest phenotypically active concentration [5] | lowest phenotypically active concentration [6] | lowest phenotypically active concentration [7] | lowest phenotypically active concentration [8]

Nc1ccc(-c2ccc3ncc4ccc(=O)n(-c5cccc(C(F)(F)F)c5)c4c3c2)cn1 [Torin 2]
≤ 0.3 µM: lowest phenotypically active concentration [1] | lowest phenotypically active concentration [2] | lowest phenotypically active concentration [3] | lowest phenotypically active concentration [4] | lowest phenotypically active concentration [5] | lowest phenotypically active concentration [6] | lowest phenotypically active concentration [7] | lowest phenotypically active concentration [8] | lowest phenotypically active concentration [9]
active: phenotypically active [10] 1

CCc1cccc(CC)c1NC(=O)N1Cc2[nH]nc(NC(=O)c3ccc(N4CCN(C)CC4)cc3)c2C1
active: phenotypically active [10] 1
≤ 0.3 µM: lowest phenotypically active concentration [1] | lowest phenotypically active concentration [2] | lowest phenotypically active concentration [3] | lowest phenotypically active concentration [4]
1 µM: lowest phenotypically active concentration [5] | lowest phenotypically active concentration [6] | lowest phenotypically active concentration [7] | lowest phenotypically active concentration [8] | lowest phenotypically active concentration [9]

COc1ccc(N2C(=O)CSC2c2cccc(Br)c2)c(OC)c1 (stereo not given)
active: phenotypically active [10] 1
3 µM: lowest phenotypically active concentration [2] | lowest phenotypically active concentration [5] | lowest phenotypically active concentration [6] | lowest phenotypically active concentration [7] | lowest phenotypically active concentration [8] | lowest phenotypically active concentration [9]
9 µM: lowest phenotypically active concentration [1] | lowest phenotypically active concentration [3] | lowest phenotypically active concentration [4]

COc1cc(N2CCOCC2)ccc1Nc1ncc(Cl)c(Nc2ccccc2NS(C)(=O)=O)n1
9 µM: lowest phenotypically active concentration [5] | lowest phenotypically active concentration [6] | lowest phenotypically active concentration [7] | lowest phenotypically active concentration [8]
active: phenotypically active [10] 1
3 µM: lowest phenotypically active concentration [1] | lowest phenotypically active concentration [2] | lowest phenotypically active concentration [3] | lowest phenotypically active concentration [4] | lowest phenotypically active concentration [9]

COc1ccc(-c2cc3c(C)nc(N)nc3n([C@H]3CC[C@H](OCCO)CC3)c2=O)cn1
active: phenotypically active [10] 1
≤ 0.3 µM: lowest phenotypically active concentration [1] | lowest phenotypically active concentration [2] | lowest phenotypically active concentration [3] | lowest phenotypically active concentration [4] | lowest phenotypically active concentration [5] | lowest phenotypically active concentration [6] | lowest phenotypically active concentration [7] | lowest phenotypically active concentration [8] | lowest phenotypically active concentration [9]

Cc1ccc(C(=O)N(CCCN)[C@@H](c2nc3cc(Cl)ccc3c(=O)n2Cc2ccccc2)C(C)C)cc1 [Ispinesib]
3 µM: lowest phenotypically active concentration [6]
active: phenotypically active [10] 1
≤ 0.3 µM: lowest phenotypically active concentration [1] | lowest phenotypically active concentration [2] | lowest phenotypically active concentration [3] | lowest phenotypically active concentration [4] | lowest phenotypically active concentration [5] | lowest phenotypically active concentration [7] | lowest phenotypically active concentration [8] | lowest phenotypically active concentration [9]

COc1cc2c(NC3CCN(C(C)C)CC3)nc(N3CCC(F)(F)CC3)nc2cc1OCCCN1CCCC1
1 µM: lowest phenotypically active concentration [2] | lowest phenotypically active concentration [3] | lowest phenotypically active concentration [5] | lowest phenotypically active concentration [6] | lowest phenotypically active concentration [8] | lowest phenotypically active concentration [9]
active: phenotypically active [10] 1
≤ 0.3 µM: lowest phenotypically active concentration [1] | lowest phenotypically active concentration [4] | lowest phenotypically active concentration [7]
